First the molecules themselves.
B1: Caulobacter ParB omega fusion; a variant is named by its letters at X, in order, B8GW30 (parent)
chain: MESVVVGEPGMSEGRRGLGRGLSALLGEVDAAPAQAPGEQLGGSREAPIEILQRNPDQPRRTFREEDLEDLSNSIREKGVLQPILVRPSPDTAGEYQIVAGERAWRAAQRAGLKTVPIMVRELDDLAVLEIGIIENVQRADLNVLEEALSYKVLMEKFERTQENIAQTIGKSXSHVANXMRLLXLPDEVQSYLVSGELTAXHARAIAAAADPVALAKQIIEGGLSVRETEALARKAPNLSAGKSKGGRPPRVKDTDTQALESDLSSVLGLDVSIDHRGSTGTLTITYATLEQLDDLCNRLTRGI

In all, about 81,000 sequences were measured (“one-hybrid fitness for binding parS DNA”: median about -0.17, highest 2% from about 0.51 on). The sample holds the highest values, similar sequences and a random draw of the others, so the mix is not that of the screen. Where only a bound is given, the exact number is not on record here.

The assay covers variants of B1. The experiment in a line: one-hybrid fitness for binding parS DNA (scaled: cognate 1, non-cognate 0); higher = stronger binding. The note with it: with parS DNA site. Summed up: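 Caulobacter ParB libraries with four specificity codons randomised were screened by bacterial one-hybrid selection in the E. coli USO strain, using a HIS3 reporter whose site lies 19 bp from the promoter. Selection ran for 48 hours at 37°C on M9 lacking histidine, with 0.1 mM IPTG and 5 mM 3-AT. Plasmids were Illumina-sequenced before and after selection, three replicate libraries were pooled, and variants with under 10 reads were dropped. Fitness is the log change in each variant's read ratio to wild type, rescaled against the cognate and non-cognate sites.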
For the variant LFFG, the “one-hybrid fitness for binding parS DNA” value is not above 0.2.
As for RIFN, the “one-hybrid fitness for binding parS DNA” value came out at 0.438.
Next, RIAF: 0.213.
For RIFC, the “one-hybrid fitness for binding parS DNA” value was found to be 0.96.
RIAC: the “one-hybrid fitness for binding parS DNA” value is 0.973.
For the variant RIFH, the “one-hybrid fitness for binding parS DNA” value amounted to 0.213.
Turning to RIAK, the “one-hybrid fitness for binding parS DNA” value was not above 0.2.
As for HAMK, the “one-hybrid fitness for binding parS DNA” value was not above 0.2.
With NSMR, the “one-hybrid fitness for binding parS DNA” value was not above 0.2.
Consider HTHL, for which the “one-hybrid fitness for binding parS DNA” value is not above 0.2.
Take RWMR: the “one-hybrid fitness for binding parS DNA” value is not above 0.2.
Consider RWMD, for which the “one-hybrid fitness for binding parS DNA” value was not above 0.2.
On to RWMG, for which the “one-hybrid fitness for binding parS DNA” value is 0.671.
As for RWMS, the figure is 0.788; as for RWMM, not above 0.2; as for RWMC, 0.628.
In the case of RWMK, the “one-hybrid fitness for binding parS DNA” value is not above 0.2.
On to RWMP, for which the “one-hybrid fitness for binding parS DNA” value is not above 0.2.
Regarding RWMH, the “one-hybrid fitness for binding parS DNA” value is not above 0.2.
As for RWMN, the figure is 0.211; as for RWMT, 0.556; as for RWMQ, not above 0.2.
In the case of FGNS, the “one-hybrid fitness for binding parS DNA” value was not above 0.2.
For the variant ACYG, the “one-hybrid fitness for binding parS DNA” value is not above 0.2.
As for CHPN, the “one-hybrid fitness for binding parS DNA” value was not above 0.2.
As to SMHF, the “one-hybrid fitness for binding parS DNA” value was not above 0.2.
Turning to RWVK, the “one-hybrid fitness for binding parS DNA” value is not above 0.2.
Take RWVR: the “one-hybrid fitness for binding parS DNA” value is not above 0.2.
Turning to RWKN, the “one-hybrid fitness for binding parS DNA” value is 0.421.
As for RWKD, the figure is not above 0.2; as for RWKG, 0.901.
Turning to RWVG, the “one-hybrid fitness for binding parS DNA” value was 0.584.
For the variant DTHI, the “one-hybrid fitness for binding parS DNA” value was not above 0.2.
Consider EYGF, for which the “one-hybrid fitness for binding parS DNA” value is not above 0.2.
For AERY, the “one-hybrid fitness for binding parS DNA” value is not above 0.2.
As for KENP, the “one-hybrid fitness for binding parS DNA” value is not above 0.2.
In the case of FRDG, the “one-hybrid fitness for binding parS DNA” value is not above 0.2.
With HAQD, the “one-hybrid fitness for binding parS DNA” value is not above 0.2.
Turning to RGTF, the “one-hybrid fitness for binding parS DNA” value was not above 0.2.
As to RGTG, the “one-hybrid fitness for binding parS DNA” value came out at 0.78.
For RGTN, the “one-hybrid fitness for binding parS DNA” value worked out at 0.25.
For the variant RGTH, the “one-hybrid fitness for binding parS DNA” value is not above 0.2.
RGTC: the “one-hybrid fitness for binding parS DNA” value worked out at 0.695.
For RGTK, the “one-hybrid fitness for binding parS DNA” value was not above 0.2.
For the variant RGTM, the “one-hybrid fitness for binding parS DNA” value was not above 0.2.
Take RGTP: the “one-hybrid fitness for binding parS DNA” value was not above 0.2.
Regarding RGTR, the “one-hybrid fitness for binding parS DNA” value was not above 0.2.
Take RGTD: the “one-hybrid fitness for binding parS DNA” value was not above 0.2.
On to RGTT, for which the “one-hybrid fitness for binding parS DNA” value amounted to 0.624.
For RGTS, the “one-hybrid fitness for binding parS DNA” value was 0.863.
On to TYYF, for which the “one-hybrid fitness for binding parS DNA” value is not above 0.2.
Regarding PKPC, the “one-hybrid fitness for binding parS DNA” value is not above 0.2.
As for QSEI, the “one-hybrid fitness for binding parS DNA” value was not above 0.2.
Turning to CPAM, the “one-hybrid fitness for binding parS DNA” value was not above 0.2.
Turning to QILY, the “one-hybrid fitness for binding parS DNA” value is not above 0.2.
As to QADE, the “one-hybrid fitness for binding parS DNA” value was not above 0.2.
Next, CSLA: not above 0.2; RAKM: 0.448; RAKR: not above 0.2.
Next, RAVP: not above 0.2; RAVN: 0.388; RAKC: 0.91.
For RAVC, the “one-hybrid fitness for binding parS DNA” value was 0.851.
As to CAPG, the “one-hybrid fitness for binding parS DNA” value was not above 0.2.
Next, TVAL: not above 0.2; SDKW: not above 0.2; FVSL: not above 0.2.
On to KQRR, for which the “one-hybrid fitness for binding parS DNA” value was not above 0.2.
Take IVGT: the “one-hybrid fitness for binding parS DNA” value was not above 0.2.
As for LIKM, the “one-hybrid fitness for binding parS DNA” value is not above 0.2.
In the case of INCG, the “one-hybrid fitness for binding parS DNA” value was not above 0.2.
As to RTKP, the “one-hybrid fitness for binding parS DNA” value was not above 0.2.
On to RTVQ, for which the “one-hybrid fitness for binding parS DNA” value is not above 0.2.
With RTKT, the “one-hybrid fitness for binding parS DNA” value was 0.74.
Regarding RTVK, the “one-hybrid fitness for binding parS DNA” value is not above 0.2.
Consider RTVT, for which the “one-hybrid fitness for binding parS DNA” value is 0.879.
Consider RTKQ, for which the “one-hybrid fitness for binding parS DNA” value is not above 0.2.
Regarding SPTS, the “one-hybrid fitness for binding parS DNA” value is not above 0.2.
For AAYI, the “one-hybrid fitness for binding parS DNA” value is not above 0.2.
Next, AFVR: not above 0.2.
For SQAR, the “one-hybrid fitness for binding parS DNA” value is not above 0.2.
As for QSAW, the figure is not above 0.2.
As for NFKC, the figure is not above 0.2; as for NFVC, not above 0.2; as for DFVC, not above 0.2.
As for RFKC, the “one-hybrid fitness for binding parS DNA” value worked out at 0.991.
Regarding RFVC, the “one-hybrid fitness for binding parS DNA” value came to 0.753.
For DFKC, the “one-hybrid fitness for binding parS DNA” value is not above 0.2.
As for ARWW, the “one-hybrid fitness for binding parS DNA” value was 0.23.
On to ICDS, for which the “one-hybrid fitness for binding parS DNA” value was not above 0.2.
With HSSC, the “one-hybrid fitness for binding parS DNA” value was not above 0.2.
In the case of IVSG, the “one-hybrid fitness for binding parS DNA” value stood at 0.263.
On to STPM, for which the “one-hybrid fitness for binding parS DNA” value was not above 0.2.
In the case of SILY, the “one-hybrid fitness for binding parS DNA” value is not above 0.2.
Next, RTAQ: not above 0.2; RTAT: 0.918.
As for RTFT, the “one-hybrid fitness for binding parS DNA” value is 0.911.
Regarding RTFQ, the “one-hybrid fitness for binding parS DNA” value worked out at 0.26.
With RTFM, the “one-hybrid fitness for binding parS DNA” value came out at 0.334.
For RTAR, the “one-hybrid fitness for binding parS DNA” value is not above 0.2.
In the case of EICA, the “one-hybrid fitness for binding parS DNA” value is not above 0.2.
For the variant RNHW, the “one-hybrid fitness for binding parS DNA” value is not above 0.2.
On to GQRT, for which the “one-hybrid fitness for binding parS DNA” value is not above 0.2.
As for LGMH, the “one-hybrid fitness for binding parS DNA” value is not above 0.2.
Turning to QVAS, the “one-hybrid fitness for binding parS DNA” value is not above 0.2.
In the case of RMAA, the “one-hybrid fitness for binding parS DNA” value is 0.59.
Regarding RMFA, the “one-hybrid fitness for binding parS DNA” value is 0.61.
As for RNAA, the “one-hybrid fitness for binding parS DNA” value stood at 0.456.
With RGFA, the “one-hybrid fitness for binding parS DNA” value was 0.215.
Consider REAA, for which the “one-hybrid fitness for binding parS DNA” value is not above 0.2.
On to NNVS, for which the “one-hybrid fitness for binding parS DNA” value is not above 0.2.
Consider HPRW, for which the “one-hybrid fitness for binding parS DNA” value was not above 0.2.
RKGE: the “one-hybrid fitness for binding parS DNA” value was not above 0.2.
Next, RIRP: not above 0.2; RIHN: 0.463.
For the variant RIHD, the “one-hybrid fitness for binding parS DNA” value is not above 0.2.
RILS: the “one-hybrid fitness for binding parS DNA” value came out at 1.04.
Regarding RILH, the “one-hybrid fitness for binding parS DNA” value was not above 0.2.
With RIWD, the “one-hybrid fitness for binding parS DNA” value was not above 0.2.
In the case of RIRD, the “one-hybrid fitness for binding parS DNA” value was not above 0.2.
Next, RIHS: 0.97; RILP: not above 0.2.
As to RIRS, the “one-hybrid fitness for binding parS DNA” value came out at 0.874.
Take RIWP: the “one-hybrid fitness for binding parS DNA” value came to 0.223.
As to RIWS, the “one-hybrid fitness for binding parS DNA” value stood at 1.05.
Regarding YILC, the “one-hybrid fitness for binding parS DNA” value was not above 0.2.
As for NTNE, the “one-hybrid fitness for binding parS DNA” value is not above 0.2.
Next, HGYW: not above 0.2; PCLT: not above 0.2.
Next, RIYH: not above 0.2; RIYN: 0.476; RIYS: 1.07.
For the variant VRVS, the “one-hybrid fitness for binding parS DNA” value is not above 0.2.
For the variant VYCV, the “one-hybrid fitness for binding parS DNA” value was not above 0.2.
In the case of VANG, the “one-hybrid fitness for binding parS DNA” value was not above 0.2.
With RVVT, the “one-hybrid fitness for binding parS DNA” value was found to be 0.795.
In the case of RVKT, the “one-hybrid fitness for binding parS DNA” value is 0.761.
Next, RVKD: not above 0.2.
For RVVP, the “one-hybrid fitness for binding parS DNA” value is not above 0.2.
As for RVKN, the figure is 0.46; as for RVVH, not above 0.2.
For the variant SDSY, the “one-hybrid fitness for binding parS DNA” value was not above 0.2.
Next, RRMV: not above 0.2.
In the case of RSHG, the “one-hybrid fitness for binding parS DNA” value came out at 1.
As to RIHF, the “one-hybrid fitness for binding parS DNA” value is not above 0.2.
Regarding RSHQ, the “one-hybrid fitness for binding parS DNA” value is not above 0.2.
As for REHG, the figure is 0.236; as for RCHG, 0.994.
Turning to RLHM, the “one-hybrid fitness for binding parS DNA” value is 0.321.
For the variant RIHG, the “one-hybrid fitness for binding parS DNA” value was determined as 1.02.
Consider RIHY, for which the “one-hybrid fitness for binding parS DNA” value came to 0.461.
Turning to RLHG, the “one-hybrid fitness for binding parS DNA” value came out at 1.01.
RPHG: the “one-hybrid fitness for binding parS DNA” value is not above 0.2.
As for RDHG, the figure is not above 0.2.

The values are drawn from a collection of fitness landscapes (doi:10.1016/j.celrep.2020.107928).
